Assay outcomes: PubChem, several laboratories
PostGolgi ctrl: inhibits growth of the yeast control strain | inhibition, % at 10 µM | 5% of 98,000 active | efflux-deficient yeast background strain, growth absorbance A615, 16 h | AID 738
CYP2C9 act: CYP2C9 (human) activation | AID 1024 | recombinant CYP2C9, luciferin-H conversion, luminescence; stronger effect = higher value; factor 1 = untreated enzyme, 0 = blocked | activation factor at 5 µM | 1.4% of 96,000 active;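 active means activation factor of 2 or more for CYP2C9 at a 5 µM dose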;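 further: 0 = sulfaphenazole-blocked wells and 1 = vehicle-only wells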
Target sequence (P11712 whole entry, looked up): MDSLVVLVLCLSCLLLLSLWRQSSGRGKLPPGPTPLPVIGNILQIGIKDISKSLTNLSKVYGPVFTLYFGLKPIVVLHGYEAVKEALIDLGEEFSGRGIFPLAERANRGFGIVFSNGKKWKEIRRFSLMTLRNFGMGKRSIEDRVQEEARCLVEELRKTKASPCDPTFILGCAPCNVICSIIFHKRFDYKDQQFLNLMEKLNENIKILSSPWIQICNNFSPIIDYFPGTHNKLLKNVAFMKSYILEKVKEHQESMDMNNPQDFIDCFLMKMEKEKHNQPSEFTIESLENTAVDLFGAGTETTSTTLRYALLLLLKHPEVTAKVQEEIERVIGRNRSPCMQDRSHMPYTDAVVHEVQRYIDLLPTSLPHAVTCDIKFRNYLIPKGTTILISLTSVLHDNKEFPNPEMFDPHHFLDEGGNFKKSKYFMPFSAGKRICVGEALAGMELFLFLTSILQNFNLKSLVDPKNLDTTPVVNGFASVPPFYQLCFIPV
CYP2C19 inhib: inhibitors of human CYP2C19 | 21% of 96,000 active | inhibition, % at 5 µM | CYP2C19 Supersomes, luciferin-H EGE luminescence, 30 min | P33261;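 active means CYP2C19 inhibition above a set limit at 5 µM in the primary screen, cut at about 50% in these data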;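 further: plate controls were negative control wells for no effect and 2.5 mM tranylcypromine positive control for full effect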
PostGolgi yeast: growth inhibition of a yeast mutant, post-Golgi transport screen; post-Golgi transport phenotypic cell assay; inhibition, % at 10 µM; 0.9% of 98,000 active;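 further: yeast cells grown in 1536-well plates; yeast grown about 18 h at 30C before absorbance read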
CYP2C9 inhib: human CYP2C9 inhibition | P11712 | CYP2C9 Supersomes, luciferin-H conversion, luminescence | inhibition, % at 5 µM | 20% of 96,000 active | AID 777;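 active means blocking of liver enzyme CYP2C9 beyond about 50% at 5 µM, limit read from the data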
CYP2C19 activ: cytochrome P450 2C19 (human) activation. P33261. recombinant CYP2C19, luciferin-H EGE luminescence; stronger effect = higher value; 0 = fully inhibited enzyme, 1 = untreated enzyme. activation factor at 5 µM. 96,000 tested, under 10 active. AID 1025;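 active means activation factor of at least 2 at 5 µM in the primary screen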;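 further: 0 = wells with 2.5 mM tranylcypromine and 1 = vehicle-only wells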
Starred values were filed as active, the others as inactive. Sampled rows, rich in hits. Any-hit rate of the full collection: about 32%. Unless noted, no stated cut-off is given here; in the data, active means inhibition above about 30%; inactive means the rest.

Results for Cc1cccc2nc(CSCc3ccco3)cn12 ?
PostGolgi ctrl: -8; CYP2C9 act: 1; CYP2C19 inhib: 64*; PostGolgi yeast: 0; CYP2C9 inhib: 0; CYP2C19 activ: 0.4

How did Clc1ss/c(=N\c2ccccn2)c1Cl do in these assays?
PostGolgi ctrl: 14; CYP2C9 act: 0.5; CYP2C19 inhib: -2; PostGolgi yeast: 4; CYP2C9 inhib: 48; CYP2C19 activ: 1

How did CC(=O)c1c(C)oc(C)c1CSCc1ccc(C(=O)O)o1 do in these assays?
PostGolgi ctrl: -2; CYP2C9 act: 1; CYP2C19 inhib: 3; PostGolgi yeast: -7; CYP2C9 inhib: 2; CYP2C19 activ: 1

What do the screens show for `CC(C)(C)NC(=O)CSc1nncn1NCc1ccccc1`?
PostGolgi ctrl: -13; CYP2C9 act: 0.9; CYP2C19 inhib: 12; PostGolgi yeast: 11; CYP2C9 inhib: 11; CYP2C19 activ: 0.9

How did CCc1ccc2[nH]c(=O)c(CN(Cc3ccc(F)cc3)C(c3nnnn3CCN3CCOCC3)C(C)C)cc2c1 (configuration not stated) do in these assays?
PostGolgi ctrl: 16; CYP2C9 act: 1; CYP2C19 inhib: 8; PostGolgi yeast: 1; CYP2C9 inhib: -1; CYP2C19 activ: 0.9

How did CC(OC(=O)CCc1nc2ccccc2c(=O)[nH]1)C(=O)NCc1ccc2c(c1)OCO2 (configuration not stated) do in these assays?
PostGolgi ctrl: -4; PostGolgi yeast: -3

What do the screens show for `O=C(CC1N=C2c3ccccc3N=C(SCc3ccc(Cl)cc3)N2C1=O)NCc1ccco1` (configuration not stated)?
PostGolgi ctrl: 37*; CYP2C9 act: 0.3; CYP2C19 inhib: 5; PostGolgi yeast: -3; CYP2C9 inhib: 72*; CYP2C19 activ: 0.9

What do the screens show for `CCOc1ccc(C(=O)NCc2ccco2)cc1`?
PostGolgi ctrl: 2; CYP2C9 act: 1; CYP2C19 inhib: 66*; PostGolgi yeast: -7; CYP2C9 inhib: -1; CYP2C19 activ: 0.3

What do the screens show for `CC(C)Cc1nc2n[nH]c(N)c2c2c1COC(C)(C)C2`?
PostGolgi ctrl: 8; CYP2C9 act: 1; CYP2C19 inhib: 0; PostGolgi yeast: 1; CYP2C9 inhib: -4; CYP2C19 activ: 1

Results for COc1ccccc1NC(=O)c1ccccc1NC(=O)c1cc(Cl)ccc1NC(=O)c1ccco1 ?
PostGolgi ctrl: 13; CYP2C9 act: 0.7; CYP2C19 inhib: 4; PostGolgi yeast: 0; CYP2C9 inhib: 25; CYP2C19 activ: 1

How did CC1=CC(C)(C)N(C(=O)C(C)N2C(=O)c3ccccc3C2=O)c2ccc(C)cc21 (configuration not stated) do in these assays?
PostGolgi ctrl: 18; CYP2C9 act: 0.9; CYP2C19 inhib: 83*; PostGolgi yeast: 6; CYP2C9 inhib: 7; CYP2C19 activ: 0.2

What do the screens show for `CCOCCCn1c(SCC(=O)NC(C)(C)C)nc2ccccc2c1=O`?
PostGolgi ctrl: 7; CYP2C9 act: 0.9; CYP2C19 inhib: 8; PostGolgi yeast: 3; CYP2C9 inhib: 11; CYP2C19 activ: 0.9

What do the screens show for `O=C(O)C1C2C=CC(C2)C1C(=O)N1CCOCC1` (configuration not stated)?
PostGolgi ctrl: 53*; CYP2C9 act: 1.1; CYP2C19 inhib: -11; PostGolgi yeast: -10; CYP2C9 inhib: -12; CYP2C19 activ: 1.1

How did CCC(NC(=O)c1cccc(Cn2nc(C)c([N+](=O)[O-])c2C)c1)c1ccc(C(C)C)cc1 (configuration not stated) do in these assays?
PostGolgi ctrl: -5; CYP2C9 act: 0.5; CYP2C19 inhib: 23; PostGolgi yeast: -3; CYP2C9 inhib: 49; CYP2C19 activ: 0.8

What do the screens show for `Nn1c(COc2ccccc2)nc2ccccc2c1=O`?
PostGolgi ctrl: 4; CYP2C9 act: 0.8; CYP2C19 inhib: 52*; PostGolgi yeast: 18; CYP2C9 inhib: 23; CYP2C19 activ: 0.5

What do the screens show for `CN1/C(=C\C(=O)C(F)F)C(C)(C)c2ccccc21`?
PostGolgi ctrl: 10; CYP2C9 act: 0.5; CYP2C19 inhib: 34; PostGolgi yeast: -7; CYP2C9 inhib: 53*; CYP2C19 activ: 0.7

How did CC(C)COc1ccc(C(=O)OC2CC(C)(C)OCC2CN(C)C)cc1 (configuration not stated) do in these assays?
PostGolgi ctrl: 9; CYP2C9 act: 0.8; CYP2C19 inhib: 8; PostGolgi yeast: -9; CYP2C9 inhib: 16; CYP2C19 activ: 0.9

How did Cc1cc(=O)oc2cc(OCC(=O)N3CCc4ccccc4C3)ccc12 do in these assays?
PostGolgi ctrl: 5; CYP2C9 act: 0.8; CYP2C19 inhib: 45; PostGolgi yeast: -11; CYP2C9 inhib: 25; CYP2C19 activ: 0.5

What do the screens show for `CSc1nc2ccc(NS(=O)(=O)c3ccc(Cl)s3)cc2s1`?
PostGolgi ctrl: 40*; CYP2C9 act: 0; CYP2C19 inhib: 100*; PostGolgi yeast: -1; CYP2C9 inhib: 100*; CYP2C19 activ: 0

How did Cc1nn(Cc2cccc(C(=O)NC(C)c3ccc(C(C)(C)C)cc3)c2)c(C)c1[N+](=O)[O-] (configuration not stated) do in these assays?
PostGolgi ctrl: 3; CYP2C9 act: 0.1; CYP2C19 inhib: 78*; PostGolgi yeast: 51*; CYP2C9 inhib: 87*; CYP2C19 activ: 0.2

What do the screens show for `Cc1cc(C)c(S(C)(=O)=O)c(Oc2cccc(Cl)c2)n1`?
PostGolgi ctrl: 3; CYP2C9 act: 0.9; CYP2C19 inhib: 14; PostGolgi yeast: 32*; CYP2C9 inhib: 12; CYP2C19 activ: 0.9

How did C/C(Cc1ccccc1)=N\NC(=O)CCCCCC(=O)N/N=C(\C)Cc1ccccc1 do in these assays?
PostGolgi ctrl: -1; CYP2C9 act: 0.9; CYP2C19 inhib: 57*; PostGolgi yeast: -4; CYP2C9 inhib: 10; CYP2C19 activ: 0.4

What do the screens show for `Cn1c(Cl)c(C(=O)Nc2ccccc2)c2ccccc21`?
PostGolgi ctrl: -2; CYP2C9 act: 1.2; CYP2C19 inhib: 22; PostGolgi yeast: -6; CYP2C9 inhib: -16; CYP2C19 activ: 0.8

How did Nc1nonc1-n1nnc(C(=O)c2ccccc2)c1-c1ccccc1 do in these assays?
PostGolgi ctrl: 14; CYP2C9 act: 0.1; CYP2C19 inhib: 98*; PostGolgi yeast: 0; CYP2C9 inhib: 91*; CYP2C19 activ: 0

Results for CCS(=O)(=O)c1ccc2c(c1)N(S(C)(=O)=O)CC(C(=O)NC1CC1)O2 (configuration not stated) ?
PostGolgi ctrl: 9; CYP2C9 act: 0.8; CYP2C19 inhib: 8; PostGolgi yeast: 5; CYP2C9 inhib: 21; CYP2C19 activ: 0.9

Results for Cc1ccc(C(=O)CCNc2ccccc2)o1 ?
PostGolgi ctrl: -2; CYP2C9 act: 1; CYP2C19 inhib: 35; PostGolgi yeast: -3; CYP2C9 inhib: -1; CYP2C19 activ: 0.7

Results for O=C(Nc1ccc(Br)cc1)c1ccco1 ?
PostGolgi ctrl: 5; CYP2C9 act: 0.8; CYP2C19 inhib: -5; PostGolgi yeast: 18; CYP2C9 inhib: 21; CYP2C19 activ: 1.1

How did CC(=O)Nc1ccc(S(=O)(=O)N2CCN(c3cc(C)ccc3C)CC2)cc1 do in these assays?
PostGolgi ctrl: 58*; CYP2C9 act: 0.1; CYP2C19 inhib: 31; PostGolgi yeast: 6; CYP2C9 inhib: 85*; CYP2C19 activ: 0.7
